Results as given in PubChem BioAssay (EPA / NIEHS).
The source made the active and inactive calls. The calls were made as follows: active = hit-call score of the fitted dose curve at least 0.9, where 1 is the maximum; inactive = score below 0.9.

How the values were obtained:
Settings in all cases: mRNA level, 48 h; actives raise or lower the signal
[1] = read-out: Apolipoprotein A-V (APOA5) gene, APOA5 (gene 116519); test: LTEA_HepaRG_APOA5: Life Technologies and Expression Analysis (LTEA) Assay for Apolipoprotein A-V (APOA5) gene using HepaRG (AID 2283474)
Summary of the method: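 APOA5 transcript levels were quantified by qRT-PCR, normalized to three housekeeping genes, after 48 h chemical treatment of HepaRG cells (8 points, 100 uM maximum, half-log steps, 0.5% DMSO). Curves fitted in both directions against vehicle.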

[2] = read-out: Apoptosis regulator Bcl-2 (Homo sapiens) (UniProt P10415); test: LTEA_HepaRG_BCL2: Life Technologies and Expression Analysis (LTEA) Assay for Bcl-2 gene using HepaRG (AID 2283475);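 also: BCL2 transcript by TaqMan qRT-PCR normalised to ACTB GAPDH and POLR2A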
Summary of the method: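 Expression change of BCL2 mRNA in HepaRG after 48 h dosing, quantified by TaqMan qRT-PCR against three endogenous controls. Concentration-response used eight points up to 100 uM, vehicle 0.5% DMSO.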

[3] = read-out: Bcl-2 (BID) gene, BID (gene 637); test: LTEA_HepaRG_BID: Life Technologies and Expression Analysis (LTEA) Assay for Bcl-2 (BID) gene using HepaRG (AID 2283476)
Summary of the method: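 Gain or loss of BID expression is fitted relative to 0.5% DMSO vehicle. Human HepaRG liver cells received a 48 h chemical exposure over an eight-point concentration range.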

Caspase-3 (Homo sapiens) = Caspase-3 (Homo sapiens) (UniProt P42574); test: LTEA_HepaRG_CASP3: Life Technologies and Expression Analysis (LTEA) Assay for cysteine-aspartic acid protease (CASP3) using HepaRG (AID 2283477)
Sequence of Caspase-3 (Homo sapiens) (P42574 whole entry, looked up): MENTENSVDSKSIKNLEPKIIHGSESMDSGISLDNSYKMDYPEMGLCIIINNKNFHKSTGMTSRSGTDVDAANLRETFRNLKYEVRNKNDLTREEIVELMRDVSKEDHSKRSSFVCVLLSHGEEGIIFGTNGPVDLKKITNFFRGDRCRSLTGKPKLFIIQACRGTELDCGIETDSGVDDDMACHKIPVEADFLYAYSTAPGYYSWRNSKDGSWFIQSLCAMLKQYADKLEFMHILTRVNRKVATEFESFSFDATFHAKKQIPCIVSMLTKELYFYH
Summary of the method: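 Expression of CASP3 was quantified by TaqMan qRT-PCR against three housekeeping genes (ACTB, GAPDH, POLR2A), bidirectionally versus 0.5% DMSO. HepaRG cultures received compounds in duplicate, top 100 uM with half-log steps, for 48 h in serum-free induction medium.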

[4] = read-out: Cytochrome P450 (CYP24A1), CYP24A1 (gene 1591); test: LTEA_HepaRG_CYP24A1: Life Technologies and Expression Analysis (LTEA) Assay for Cytochrome P450 (CYP24A1) using HepaRG (AID 2283478)
Summary of the method: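 mRNA of CYP24A1 quantified by TaqMan qRT-PCR (ACTB/GAPDH/POLR2A normalization) after 48 h chemical exposure of HepaRG cells, top concentration 100 uM, half-log steps, 0.5% DMSO vehicle, duplicates. Curves fitted bidirectionally against DMSO baseline.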

[5] = read-out: cysteine-aspartic acid protease (CASP8), CASP8 (gene 841); test: LTEA_HepaRG_CASP8: Life Technologies and Expression Analysis (LTEA) Assay for cysteine-aspartic acid protease (CASP8) using HepaRG (AID 2283480)
Summary of the method: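 Differentiated human HepaRG cells, plated 48 h then switched to serum-free induction medium, were exposed in duplicate for 48 h to 8 half-log concentrations up to 100 uM in 0.5% DMSO. CASP8 mRNA was quantified by qRT-PCR, normalized to ACTB/GAPDH/POLR2A.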

[6] = read-out: Cytochrome P450 (CYP2B6), CYP2B6 (gene 1555); test: LTEA_HepaRG_CYP2B6: Life Technologies and Expression Analysis (LTEA) Assay for Cytochrome P450 (CYP2B6) using HepaRG (AID 2283481)
Summary of the method: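 CYP2B6 transcript level quantified by qRT-PCR against three housekeeping genes, fitted bidirectionally relative to DMSO. HepaRG cultures received chemicals for 48 h, 8-point half-log series from 100 uM in 0.5% DMSO, duplicate wells, serum-free induction medium.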

[7] = read-out: Cytochrome P450 2C19 (Homo sapiens) (UniProt P33261); test: LTEA_HepaRG_CYP2C19: Life Technologies and Expression Analysis (LTEA) Assay for CYP2C19 using HepaRG (AID 2283482)
Summary of the method: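 CYP2C19 transcript levels by qRT-PCR, normalized to three housekeeping genes, in HepaRG cells after 48 h chemical exposure. Eight-point half-log series topping at 100 uM, 0.5% DMSO vehicle. Increases and decreases both fitted against DMSO.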

CYP2C8 (gene 1558) = test: LTEA_HepaRG_CYP2C8: Life Technologies and Expression Analysis (LTEA) Assay for CYP2C8 using HepaRG (AID 2283483)
Summary of the method: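 Differentiated human HepaRG cells were exposed for 48 h in serum-free induction medium to eight half-log concentrations up to 100 uM in 0.5% DMSO, in duplicate. CYP2C8 mRNA was measured by TaqMan qRT-PCR, normalized to ACTB, GAPDH and POLR2A, and fitted bidirectionally against DMSO.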

CYP2C9 (gene 1559) = test: LTEA_HepaRG_CYP2C9: Life Technologies and Expression Analysis (LTEA) Assay for CYP2C9 using HepaRG (AID 2283484)
Summary of the method: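 Differentiated human HepaRG cells were exposed 48 h in serum-free induction medium to eight half-log concentrations up to 100 uM in 0.5% DMSO. CYP2C9 mRNA was measured by qRT-PCR, normalized to ACTB, GAPDH and POLR2A, and fitted bidirectionally against DMSO.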

CYP2E1 (gene 1571) = test: LTEA_HepaRG_CYP2E1: Life Technologies and Expression Analysis (LTEA) Assay for CYP2E1 using HepaRG (AID 2283485)
Summary of the method: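 Differentiated HepaRG cells were treated in duplicate for 48 h with chemicals in 0.5% DMSO, from 100 uM downward in half-log dilutions. RNA was then analysed by qRT-PCR for CYP2E1 induction or loss.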

CYP4A11 (gene 1579) = test: LTEA_HepaRG_CYP4A11: Life Technologies and Expression Analysis (LTEA) Assay for CYP4A11 using HepaRG (AID 2283486)
Summary of the method: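 Readout is CYP4A11 transcript level by qRT-PCR, normalized to three housekeeping genes and fitted bidirectionally against 0.5% DMSO. Human HepaRG cells were treated 48 h, in duplicate, with an 8-point half-log series topping at 100 uM.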

[8] = read-out: Cytochrome P450 3A4 (Homo sapiens) (UniProt P08684); test: LTEA_HepaRG_CYP3A4: Life Technologies and Expression Analysis (LTEA) Assay for CYP3A4 using HepaRG (AID 2283487)
Summary of the method: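 In a human hepatic line (HepaRG), duplicate wells were treated 48 h with up to 100 uM chemical in half-log dilutions. Endpoint: CYP3A4 mRNA induction or loss relative to 0.5% DMSO vehicle, by qRT-PCR.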

[9] = read-out: DNA damage-inducible transcript 3 (DDIT3), DDIT3 (gene 1649); test: LTEA_HepaRG_DDIT3: Life Technologies and Expression Analysis (LTEA) Assay for DNA damage-inducible transcript 3 (DDIT3) using HepaRG (AID 2283488)
Summary of the method: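 Changes in DDIT3 transcript, in either direction relative to 0.5% DMSO vehicle, were quantified by TaqMan qRT-PCR after 48 h chemical exposure of HepaRG cells at 8 concentrations, maximum 100 uM.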

[10] = read-out: Pro-epidermal growth factor (Homo sapiens) (UniProt P01133); test: LTEA_HepaRG_EGF: Life Technologies and Expression Analysis (LTEA) Assay for Epidermal growth factor (EGF) using HepaRG (AID 2283489)
Summary of the method: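 EGF transcript measured by Fluidigm TaqMan qRT-PCR with three housekeeping genes for normalization, 48 h after dosing HepaRG cultures in duplicate (top 100 uM, half-log steps, 0.5% DMSO vehicle). Gain or loss relative to DMSO fitted.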

[11] = read-out: Early growth response protein 1 (EGR1) transcription factor, EGR1 (gene 1958); test: LTEA_HepaRG_EGR1: Life Technologies and Expression Analysis (LTEA) Assay for Early growth response protein 1 (EGR1) transcription factor using HepaRG (AID 2283490)
Summary of the method: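 Differentiated human HepaRG cells in serum-free induction medium were exposed in duplicate for 48 h to eight concentrations (top 100 uM, half-log steps) in 0.5% DMSO. EGR1 mRNA was quantified by qRT-PCR, normalized to ACTB, GAPDH and POLR2A, and fitted bidirectionally versus DMSO.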

[12] = read-out: Ezrin (EZR), EZR (gene 7430); test: LTEA_HepaRG_EZR: Life Technologies and Expression Analysis (LTEA) Assay for Ezrin (EZR) using HepaRG (AID 2283491)
Summary of the method: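 Gain or loss of EZR mRNA is scored relative to 0.5% DMSO in human HepaRG cultures treated 48 h with test chemicals in duplicate, eight half-log concentrations from 100 uM.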

[13] = read-out: Cytochrome P450 3A7 (Homo sapiens) (UniProt P24462); test: LTEA_HepaRG_CYP3A7: Life Technologies and Expression Analysis (LTEA) Assay for CYP3A7 using HepaRG (AID 2283492)
Summary of the method: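 CYP3A7 transcript measured by qRT-PCR (ACTB, GAPDH, POLR2A normalization) after 48 h chemical exposure of HepaRG cells in duplicate. Eight half-log concentrations, maximum 100 uM, 0.5% DMSO vehicle; bidirectional curve fitting against DMSO baseline.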

CYP3A5 (gene 1577) = test: LTEA_HepaRG_CYP3A5: Life Technologies and Expression Analysis (LTEA) Assay for CYP3A5 using HepaRG (AID 2283493)
Summary of the method: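 mRNA induction or loss of CYP3A5 assessed in HepaRG after 48 h dosing, 100 uM top concentration, duplicate wells; TaqMan qRT-PCR with ACTB, GAPDH, POLR2A normalization; 0.5% DMSO as negative control.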

Measured: AC50

Sequence of Cytochrome P450 3A4 (Homo sapiens) (P08684 whole entry, looked up): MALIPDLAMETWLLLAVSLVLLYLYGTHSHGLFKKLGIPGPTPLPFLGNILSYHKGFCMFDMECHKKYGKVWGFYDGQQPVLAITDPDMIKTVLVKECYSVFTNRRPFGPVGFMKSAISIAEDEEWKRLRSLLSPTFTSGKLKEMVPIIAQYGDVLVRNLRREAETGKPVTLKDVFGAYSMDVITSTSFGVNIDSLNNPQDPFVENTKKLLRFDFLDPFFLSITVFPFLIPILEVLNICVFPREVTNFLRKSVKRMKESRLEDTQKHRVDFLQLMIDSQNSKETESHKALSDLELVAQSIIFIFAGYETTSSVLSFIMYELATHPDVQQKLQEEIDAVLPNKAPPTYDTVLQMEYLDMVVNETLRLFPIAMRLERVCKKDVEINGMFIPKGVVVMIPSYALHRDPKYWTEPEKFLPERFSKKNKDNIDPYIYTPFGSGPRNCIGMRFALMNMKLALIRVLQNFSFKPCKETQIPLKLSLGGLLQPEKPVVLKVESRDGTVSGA
Sequence of Apoptosis regulator Bcl-2 (Homo sapiens) (P10415 whole entry, looked up): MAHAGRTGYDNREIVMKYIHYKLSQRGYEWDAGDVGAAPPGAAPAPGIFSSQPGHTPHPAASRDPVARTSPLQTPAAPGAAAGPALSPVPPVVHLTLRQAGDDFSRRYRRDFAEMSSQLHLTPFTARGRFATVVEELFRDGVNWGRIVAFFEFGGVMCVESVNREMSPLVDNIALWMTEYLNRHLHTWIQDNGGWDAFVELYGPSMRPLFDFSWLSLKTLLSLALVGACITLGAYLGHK
Sequence of Cytochrome P450 3A7 (Homo sapiens) (P24462 whole entry, looked up): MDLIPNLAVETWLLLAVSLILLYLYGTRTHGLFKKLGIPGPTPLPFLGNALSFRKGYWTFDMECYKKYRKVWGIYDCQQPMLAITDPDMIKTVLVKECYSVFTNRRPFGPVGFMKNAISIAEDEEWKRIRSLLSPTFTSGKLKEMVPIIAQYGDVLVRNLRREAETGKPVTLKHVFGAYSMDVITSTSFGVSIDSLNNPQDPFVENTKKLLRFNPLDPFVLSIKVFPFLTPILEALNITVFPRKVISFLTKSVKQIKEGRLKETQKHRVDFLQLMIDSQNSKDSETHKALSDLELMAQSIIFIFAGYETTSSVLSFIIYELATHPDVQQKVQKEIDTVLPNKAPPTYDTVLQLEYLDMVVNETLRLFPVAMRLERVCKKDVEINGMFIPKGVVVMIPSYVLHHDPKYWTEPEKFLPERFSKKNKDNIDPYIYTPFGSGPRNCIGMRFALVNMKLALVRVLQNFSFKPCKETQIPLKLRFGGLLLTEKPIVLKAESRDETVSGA
Sequence of Cytochrome P450 2C19 (Homo sapiens) (P33261 whole entry, looked up): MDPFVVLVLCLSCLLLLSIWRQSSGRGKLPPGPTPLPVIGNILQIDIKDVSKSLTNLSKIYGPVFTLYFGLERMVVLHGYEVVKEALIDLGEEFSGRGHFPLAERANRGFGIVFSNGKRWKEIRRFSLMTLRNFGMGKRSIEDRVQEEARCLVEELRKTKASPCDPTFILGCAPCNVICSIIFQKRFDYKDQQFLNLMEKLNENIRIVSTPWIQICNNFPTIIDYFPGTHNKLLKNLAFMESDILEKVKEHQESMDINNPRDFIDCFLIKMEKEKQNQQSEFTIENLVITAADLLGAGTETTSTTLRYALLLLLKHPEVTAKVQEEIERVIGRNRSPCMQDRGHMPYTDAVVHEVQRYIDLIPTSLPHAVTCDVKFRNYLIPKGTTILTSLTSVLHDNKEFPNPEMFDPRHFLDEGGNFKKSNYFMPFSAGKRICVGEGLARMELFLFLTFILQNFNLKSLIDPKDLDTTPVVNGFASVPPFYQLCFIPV

Cc1ccc([N+](=O)[O-])cc1
active: [6] 0.744 µM | [7] 1.87 µM | CYP2E1 (gene 1571) 20.2 µM | CYP4A11 (gene 1579) 1.58 µM | [8] 1.39 µM
inactive: all other assays above

c1ccc2c(c1)oc1ccccc12
active: [6] 0.0679 µM
not listed: [13]
inactive: all other assays above

CCCCC(CC)COC(=O)c1ccc(C(=O)OCC(CC)CCCC)c(C(=O)OCC(CC)CCCC)c1 (stereo not drawn)
not listed: [11]
inactive: all other assays above

[As]#[In]
active: [6] 39 µM
not listed: CYP2E1 (gene 1571) | [11]
inactive: all other assays above

CCN(CC)N=O
not listed: [4] | [11] | [13]
inactive: all other assays above

Nc1cc(Cl)cc(C(=O)O)c1Cl
active: CYP4A11 (gene 1579) 50 µM
not listed: [13]
inactive: all other assays above

O=[N+]([O-])c1ccc(Oc2ccc(Cl)cc2Cl)cc1
active: [6] 12.8 µM | [7] 12.4 µM | CYP2E1 (gene 1571) 58 µM | [9] 50 µM | [13] 2.45 µM
not listed: [8] | [11]
inactive: all other assays above
